In the supplement of paper PMC6089552:
In all, about 3,200 compounds went through this assay and about 300 (9.4%) showed activity. Shown is part of a subset that was picked to be rich in actives.

System: A673/TR/shEF
Assay: cell viability (LOESS-normalised, relative to median of negative controls) (log2 ratio); higher = more viable cells (less compound effect), active = hit call of the paper (over 3 MAD below the median)
Conditions: treatment time: 72 h
Summary of the method: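 A673/TR/shEF Ewing sarcoma cells were plated at 1,500 per well in 384-well plates and cultured with or without doxycycline, added 24 h before compounds, to induce EWS-FLI1 shRNA knockdown. Library compounds at two or more concentrations, alongside DMSO controls, were applied for three days. Cell viability was measured by CellTiter-Glo luminescence on an Envision reader. Readings were LOESS-corrected per plate, divided by the median of negative controls and log2-transformed, and hits were wells lying at least three median absolute deviations from the median of all screened wells.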

[1] = 0.25 µM, library screen: screen1, EWS-FLI1 expression: high (no doxycycline)
[2] = 0.25 µM, library screen: screen1, EWS-FLI1 expression: low (doxycycline-induced shRNA knockdown)
[3] = 2.5 µM, library screen: screen1, EWS-FLI1 expression: high (no doxycycline)
[4] = 2.5 µM, library screen: screen1, EWS-FLI1 expression: low (doxycycline-induced shRNA knockdown)
[5] = 0.25 µM, library screen: screen2, EWS-FLI1 expression: high (no doxycycline)
[6] = 0.25 µM, library screen: screen2, EWS-FLI1 expression: low (doxycycline-induced shRNA knockdown)
[7] = 2.5 µM, library screen: screen2, EWS-FLI1 expression: high (no doxycycline)
[8] = 2.5 µM, library screen: screen2, EWS-FLI1 expression: low (doxycycline-induced shRNA knockdown)
[9] = 0.103 µM, library screen: screen3, EWS-FLI1 expression: high (no doxycycline)
[10] = 0.103 µM, library screen: screen3, EWS-FLI1 expression: low (doxycycline-induced shRNA knockdown)
[11] = 0.308 µM, library screen: screen3, EWS-FLI1 expression: high (no doxycycline)
[12] = 0.308 µM, library screen: screen3, EWS-FLI1 expression: low (doxycycline-induced shRNA knockdown)
[13] = 0.926 µM, library screen: screen3, EWS-FLI1 expression: high (no doxycycline)
[14] = 0.926 µM, library screen: screen3, EWS-FLI1 expression: low (doxycycline-induced shRNA knockdown)
[15] = 2.8 µM, library screen: screen3, EWS-FLI1 expression: high (no doxycycline)
[16] = 2.8 µM, library screen: screen3, EWS-FLI1 expression: low (doxycycline-induced shRNA knockdown)
[17] = 8.3 µM, library screen: screen3, EWS-FLI1 expression: high (no doxycycline)
[18] = 8.3 µM, library screen: screen3, EWS-FLI1 expression: low (doxycycline-induced shRNA knockdown)
[19] = 25 µM, library screen: screen3, EWS-FLI1 expression: high (no doxycycline)
[20] = 25 µM, library screen: screen3, EWS-FLI1 expression: low (doxycycline-induced shRNA knockdown)

Measured: cell viability (log2)

COC(=O)c1c(Cl)c(Cl)c(C(=O)OC)c(Cl)c1Cl
inactive: [1] 0.0653 | [2] 0.0707 | [3] 0.0863 | [4] 0.122

CC1(C)C(=O)C=C[C@@]2(C)C1CC(=O)[C@@]1(C)C3=CC(=O)O[C@@H](c4ccoc4)[C@]3(C)CCC12 (some centres not stated)
inactive: [1] 0.0432 | [2] 0.0348 | [3] 0.201 | [4] 0.163

CCOC([O-])=Nc1c[n+](N2CCOCC2)no1
inactive: [1] 0.0951 | [2] 0.0303 | [5] 0.227 | [6] 0.0663 | [3] 0.0784 | [4] 0.0384 | [7] 0.102 | [8] 0.116

CC1(C)O[C@H]2[C@H](O)C[C@](O)(C(N)=O)C[C@H]2O1
inactive: [1] -0.0199 | [2] -0.00566 | [3] 0.076 | [4] 0.0924

Oc1ccc2c(c1)OC[C@]1(O)Cc3cc(O)c(O)cc3[C@H]21
inactive: [1] 0.113 | [2] 0.129 | [3] 0.0951 | [4] 0.187

NC(C(=O)O)C(O)C(O)C(O)CO (configuration not stated)
inactive: [1] 0.0607 | [2] 0.059 | [3] 0.025 | [4] 0.121

COc1ccccc1NC(=O)C1=C(C)NC(=O)NC1c1ccc(Cl)cc1 (configuration not stated)
inactive: [1] 0.0563 | [2] 0.0447 | [3] 0.0428 | [4] 0.00886

O=C(CSc1nnc(Cc2ccccc2)o1)c1ccc(Cl)cc1
inactive: [1] 0.0547 | [2] 0.0748 | [3] 0.133 | [4] -0.101

C[C@H]1CC[C@@H](C(C)(C)O)CC2=C1CC[C@@H]2C
inactive: [1] -0.0585 | [2] 0.0603 | [3] 0.0212 | [4] 0.083

C[C@@H](Oc1cc(-c2cnn(C3CCNCC3)c2)cnc1N)c1c(Cl)ccc(F)c1Cl
active: [17] -0.189 | [19] -1.08
inactive: [9] 0.0466 | [10] 0.078 | [11] 0.0248 | [12] 0.0309 | [13] 0.0194 | [14] 0.0561 | [15] -0.012 | [16] 0.0202 | [18] 0.0761 | [20] -0.0839

COC(=O)C1=C(C)N=c2sc(=Cc3cccs3)c(=O)n2C1c1ccc(OC)cc1 (configuration not stated)
inactive: [1] 0.0442 | [2] 0.034 | [3] 0.0701 | [4] 0.111

CNC(=O)c1cc2c(cn1)[nH]c1ccccc12
inactive: [5] 0.143 | [6] 0.0456 | [7] 0.152 | [8] 0.0711

CNC(=O)c1ccccc1Sc1ccc2c(/C=C/c3ccccn3)n[nH]c2c1
inactive: [9] -0.00228 | [10] 0.0386 | [11] 0.0978 | [12] 0.044 | [13] 0.0712 | [14] 0.145 | [15] 0.0241 | [16] 0.188 | [18] 0.195 | [20] -0.0147
active: [17] -0.181 | [19] -0.513

CC(C)=CCC[C@@H](C)[C@H]1CC[C@@]2(C)C3=C(CC[C@]12C)[C@@]1(C)CC[C@H](O)C(C)(C)[C@@H]1CC3
inactive: [1] 0.101 | [2] -0.00557 | [3] 0.158 | [4] 0.0178

O=C(O)CCCCCCCn1ccnc1
inactive: [1] 0.124 | [2] 0.0433 | [3] 0.168 | [4] 0.0749

CC1=C(Cl)C(O)=C(Cl)C(=O)C12Oc1cc(O)c(Cl)c(C)c1C2=O (configuration not stated)
inactive: [1] 0.065 | [2] 0.0174 | [3] 0.111 | [4] 0.157

CC(=O)OC12CCCC(C)(CCC3C1CC3(C)C)C2 (configuration not stated)
inactive: [1] 0.0248 | [2] -0.0723 | [3] 0.116 | [4] -0.0213

CC(=O)OC1(C)CCC23CC1C(C)(C)[C@@H]2CC[C@H]3C (some centres not stated)
inactive: [1] 0.0148 | [2] 0.0289 | [3] 0.15 | [4] 0.0585
